Records with an inconclusive call do not appear. A call without a number means that no potency is given here. The source made the active and inactive calls. Calls follow the shape of the dose curve; as a rule, active = well fitted inhibition curve with a large enough effect; inconclusive = small, poorly fitted or top-dose-only effect; inactive = flat fitted curve, though single readings scatter.
What was measured:
Experiment in all cases: qHTS profiling for inhibitors of Plasmodium falciparum proliferation (AID 504749); also: nearly all actives have a fitted effect of over 60% in size
Settings in all cases: P. falciparum in erythrocytes, SYBR Green DNA, 72 h; series mostly up to 28.7 µM
CP215 = system: CP215
In short: (§1)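 Each compound contacts P. falciparum-infected red blood cells for 72 h at 37 C; lysis buffer (Tris, EDTA, saponin, Triton X, SYBR Green I) is added and fluorescence measured next morning; values normalized to controls.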

CP217 = system: CP217
In short: as §1

CP237 = system: CP237
In short: as §1

CP238 = system: CP238
In short: as §1

CP247 = system: CP247
In short: as §1

CP250 = system: CP250
In short: as §1

CP252 = system: CP252
In short: as §1

CP260 = system: CP260
In short: as §1

CP262 = system: CP262
In short: as §1

CP256 = system: CP256
In short: as §1
Potency is read from the fitted curve at half-maximal effect.

Row | Structure (SMILES) | Potency (CP215) | Potency (CP217) | Potency (CP237) | Potency (CP238) | Potency (CP247) | Potency (CP250) | Potency (CP252) | Potency (CP260) | Potency (CP262) | Potency (CP256)
1 | COc1ccc2c(c1)C13CCCC[C@@H]1C(C2)N(C)CC3 (stereo not given in full) | inactive | inactive | inactive | inactive | inactive | inactive | inactive | 11200 nM (active) | inactive | –
2 | C=CCN1C[C@H](C)N([C@H](c2ccc(C(=O)N(CC)CC)cc2)c2cccc(OC)c2)C[C@H]1C | inactive | – | 12600 nM (active) | inactive | – | – | – | – | – | –
3 | C=C(C)[C@H]1CN[C@H](C(=O)O)[C@H]1CC(=O)O | – | inactive | inactive | inactive | inactive | inactive | inactive | inactive | inactive | inactive
4 | CNC(C)(C)Cc1ccccc1 | inactive | inactive | – | inactive | inactive | inactive | inactive | inactive | inactive | inactive
5 | CCC1(c2ccccc2)C(=O)N(COC)C(=O)N(COC)C1=O | inactive | inactive | inactive | inactive | inactive | inactive | inactive | inactive | inactive | inactive
6 | O=c1[nH]oc2c1CCNC2 | inactive | inactive | inactive | inactive | inactive | inactive | inactive | inactive | inactive | inactive
7 | O=C1Nc2ccc(Cl)cc2C(c2ccccc2)=NC1O (stereo not given) | – | inactive | inactive | inactive | inactive | inactive | inactive | inactive | inactive | inactive
8 | CN1C(=O)C(O)N=C(c2ccccc2)c2cc(Cl)ccc21 (stereo not given) | – | inactive | inactive | inactive | inactive | inactive | inactive | inactive | inactive | inactive
9 | O=C(O)CCCc1ccc(N(CCCl)CCCl)cc1 | inactive | inactive | inactive | inactive | inactive | – | inactive | inactive | inactive | inactive
10 | O=P1(N(CCCl)CCCl)NCCCO1 (stereo not given) | inactive | inactive | inactive | inactive | inactive | inactive | inactive | inactive | inactive | –
11 | CC(C)(C)NCC(O)c1ccccc1Cl (stereo not given) | – | – | 8910 nM (active) | – | – | inactive | – | – | inactive | inactive
12 | Cc1nnc2n1-c1ccc(Cl)cc1C(c1ccccc1)=NC2 | inactive | inactive | inactive | inactive | inactive | inactive | inactive | inactive | inactive | –
13 | CCCCCCCCCC(=O)O[C@H]1CC[C@H]2[C@@H]3CCC4=CC(=O)CC[C@@H]4[C@H]3CC[C@]12C | inactive | inactive | inactive | inactive | inactive | inactive | inactive | – | inactive | inactive
14 | NC(=O)c1cc([N+](=O)[O-])cc([N+](=O)[O-])c1 | inactive | – | – | inactive | – | – | – | – | – | inactive
15 | CCCC(C)(COC(N)=O)COC(N)=O | – | inactive | inactive | inactive | inactive | inactive | inactive | inactive | inactive | inactive
16 | CCCCCCC(=O)CCCCCC/C=C/C[C@@H](O)[C@H](O)[C@@](N)(CO)C(=O)O | inactive | inactive | inactive | inactive | inactive | – | inactive | inactive | inactive | inactive
17 | O=C1c2ccccc2C(=O)C1C(=O)C(c1ccccc1)c1ccccc1 | inactive | inactive | inactive | inactive | inactive | inactive | inactive | – | inactive | inactive
18 | COc1ccc2c(c1OC)C(=O)O[C@H]2[C@@H]1c2cc3c(cc2CCN1C)OCO3 | inactive | – | – | – | – | – | – | – | inactive | –
19 | O=C(N/N=C/c1ccc([N+](=O)[O-])o1)c1cc([N+](=O)[O-])cc([N+](=O)[O-])c1O | – | 2.8 nM (active) | – | 70.8 nM (active) | 20 nM (active) | 100 nM (active) | – | – | – | 251 nM (active)

Source: PubChem BioAssay (NCATS)
